This is an account of results in PubChem BioAssay.

Calls of active or inactive are those of the source.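 The calls were made as follows: active = viability at or below 10% of carrier control in both of two separate runs; inconclusive = viability at or below 10% in only one of the two runs; inactive = the rest.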

The assay can be described thus: reduced viability of SK-BR-3 breast cancer cells – cell-based, 24 h, human, pilot screen (AID 572).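 Also: compound exposure lasted between 18 and 24 h rather than exactly 24 h; 100% = carrier-treated control wells.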 The conditions noted are these: SK-BR-3 viability, CellTiter-Glo luminescence, at 10 µM, hits give low values.
For the compound `Cc1sc2ncnc(OCC(=O)N3CCN(S(=O)(=O)c4ccc(Cl)cc4)CC3)c2c1C`, the viability (usually a read-out of living cells in per cent, often relative to untreated cells) was 92.5% (inactive). With `CCOC(=O)CNS(=O)(=O)c1c(C)noc1C`, the viability is 110% (inactive). For the compound `COC(=O)c1onc(C(=O)c2ccccc2)c1C(=O)OC`, the viability is 104% (inactive).

Turning to `O=C(O)c1cccc(CN2C(=O)SC(Nc3ccccc3)C2=O)c1` (configuration not stated), the viability is 110% (inactive). Turning to `COC(=O)C1C(=O)c2c([nH]c(C(=O)OCCOC(C)C)c2C)CC1C` (configuration not stated), the viability was 100% (inactive). On to `CCOC(=O)c1c(NC(=O)CSc2nnc(-c3ccc(OC)cc3)o2)sc2c1CCC2`, for which the viability is 88% (inactive). The same measure for `O=C(c1cccnc1NCc1ccccc1)N1CCOCC1`: 77.5% (inactive); for `O=C1CC(N2CCN(c3cccc(C(F)(F)F)c3)CC2)C(=O)N1c1ccccc1` (configuration not stated): 93.5% (inactive); for `Cc1ccc(N=C2NC(=O)CS2)c(C)c1`: 71% (inactive).

Turning to `O=C(NCc1cccs1)C1CCCN(c2ncccn2)C1` (configuration not stated), the viability is 104% (inactive).

`Cc1cc2ncn(N)c2cc1C`: the viability is 99.5% (inactive). With `COc1ccccc1N1CCN(C(=O)CSc2nc(-c3ccccc3)cc(=O)[nH]2)CC1`, the viability was 87.5% (inactive). Regarding `Cc1nn(-c2ccccc2)c(Cl)c1C(=O)NCC(=O)O`, the viability is 100% (inactive). The same measure for `COc1nc(N2CCOCC2)nc(-n2cccc2)n1`: 94.5% (inactive). Turning to `CCSc1nnc(NC(=O)C(CC)(C(F)(F)F)C(F)(F)F)s1`, the viability is 79.5% (inactive). As for `COC(=O)C1CCN(C(=O)NC(C)(C)C)CC1`, the viability is 110% (inactive). As for `Cc1nn(-c2ccc(Cl)cc2)c2sc(C(=O)N3CCN(c4ccccn4)CC3)cc12`, the viability was 103% (inactive).
